Data taken from the supplement of paper PMC11628255, “Interference of metal ions on the bioluminescent signal of firefly, Renilla, and NanoLuc luciferases in high-throughput screening assays” (Frontiers in Chemistry, 2024).
± gives the standard deviation of the averaged measurements.

Tested on: firefly luciferase (FLuc)
Assay: residual bioluminescent signal relative to negative (DMSO) control; higher = less interference (more residual luciferase signal)
Method: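 Purified luciferase (FLuc 10 nM + 10 uM D-luciferin; NLuc 10 pM + 10 uM furimazine; RLuc 50 pM + 2 uM coelenterazine) in 384-well plates; metal salt pre-incubated with enzyme 10 min at RT, substrate added and luminescence read after 10 min. Signal normalised to plate DMSO negative control (% N_VALUE = x/mean neg *100); triplicate wells at 0.01, 1 and 5 mM salt.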

[1] = metal salt concentration 0.01 mM, HEPES conditions (100 mM HEPES, 5 mM MgSO4, 10 uM ATP, pH 7.5)
[2] = metal salt concentration 0.01 mM, screening conditions (0.5 mM Tris, 50 mM glycine, 0.5 mM EDTA, 5 mM MgSO4, 10 uM ATP, pH 7.6)
[3] = metal salt concentration 1 mM, HEPES conditions (100 mM HEPES, 5 mM MgSO4, 10 uM ATP, pH 7.5)
[4] = metal salt concentration 1 mM, screening conditions (0.5 mM Tris, 50 mM glycine, 0.5 mM EDTA, 5 mM MgSO4, 10 uM ATP, pH 7.6)
[5] = metal salt concentration 5 mM, HEPES conditions (100 mM HEPES, 5 mM MgSO4, 10 uM ATP, pH 7.5)
[6] = metal salt concentration 5 mM, screening conditions (0.5 mM Tris, 50 mM glycine, 0.5 mM EDTA, 5 mM MgSO4, 10 uM ATP, pH 7.6)

SMILES | residual bioluminescent signal [1] | residual bioluminescent signal [2] | residual bioluminescent signal [3] | residual bioluminescent signal [4] | residual bioluminescent signal [5] | residual bioluminescent signal [6]
O=[N+]([O-])[O-].[K+] [potassium nitrate] | 111 ± 4.3% | 100.2 ± 0.6% | 116 ± 12% | 98.6 ± 7% | 86.1 ± 12% | 65.5 ± 7.8%
O=[N+]([O-])[O-].O=[N+]([O-])[O-].[Cd+2] [cadmium nitrate] | 2.44 ± 1.8% | 95.2 ± 4.7% | 1.09 ± 0.62% | 0.343 ± 0.12% | 1.09 ± 0.62% | 0.211 ± 0.17%
O=[N+]([O-])[O-].O=[N+]([O-])[O-].[Cu+2] [copper(II) nitrate] | 2.58 ± 1% | 108 ± 11% | 0.407% | 0.712 ± 0.4% | 0.95 ± 0.62% | 0.553 ± 0.32%
O=[N+]([O-])[O-].[Na+] [sodium nitrate] | 90 ± 7.6% | 79.1 ± 6.3% | 72.4 ± 18% | 71.7 ± 2.9% | 60 ± 13% | 50 ± 4.3%
O=[N+]([O-])[O-].O=[N+]([O-])[O-].[Ca+2] [calcium nitrate] | 70 ± 9.6% | 75.6 ± 6.7% | 67.2 ± 14% | 60.2 ± 8.9% | 29.2 ± 2.8% | 24.5 ± 3.4%
O=[N+]([O-])[O-].O=[N+]([O-])[O-].[Zn+2] [zinc nitrate] | 3.8 ± 1.2% | 81.5 ± 7.4% | 1.49 ± 0.85% | 0.817 ± 0.28% | 1.09 ± 0.85% | 0.316 ± 0.079%
O=[N+]([O-])[O-].[Ag+] [silver nitrate] | 1.36 ± 0.62% | 1.13 ± 0.6% | 1.36 ± 1.6% | 0.316 ± 0.079% | 1.49 ± 0.62% | 0.369 ± 0.17%
